The target of assay [1] is T1, Aspartate--tRNA(Asp/Asn) ligase (Mycobacterium tuberculosis (strain ATCC 25618 / H37Rv)) (UniProt P9WFW3). Note: in the data most compounds retested in dose-response had high values.
T1 sequence (whole entry): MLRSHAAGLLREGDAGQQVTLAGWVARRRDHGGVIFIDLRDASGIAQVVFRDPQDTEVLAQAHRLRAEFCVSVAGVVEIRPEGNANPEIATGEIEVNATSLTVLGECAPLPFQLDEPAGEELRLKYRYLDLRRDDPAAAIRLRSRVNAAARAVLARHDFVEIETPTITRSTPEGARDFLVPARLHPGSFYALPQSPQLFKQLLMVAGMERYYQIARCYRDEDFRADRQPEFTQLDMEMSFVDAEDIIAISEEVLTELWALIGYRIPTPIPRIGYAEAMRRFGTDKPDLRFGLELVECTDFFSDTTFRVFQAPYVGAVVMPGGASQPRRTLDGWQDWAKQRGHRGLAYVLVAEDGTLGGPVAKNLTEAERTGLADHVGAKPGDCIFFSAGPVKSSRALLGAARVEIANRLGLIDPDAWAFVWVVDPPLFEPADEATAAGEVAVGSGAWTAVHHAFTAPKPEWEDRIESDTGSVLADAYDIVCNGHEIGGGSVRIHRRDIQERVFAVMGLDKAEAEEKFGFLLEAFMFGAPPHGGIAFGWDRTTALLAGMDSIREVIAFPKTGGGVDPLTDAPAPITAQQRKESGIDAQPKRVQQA
The experiment in a line: Assay for Asp RNA synthetase-1 from Mycobacterium tuberculosis. The format is functional. More on the design: scale not given: direction of the effect not stated beside the values. The following applies: 30 µM.

The target in assay [2] is Shiga toxin 2 (Escherichia coli O157:H7) (UniProt P09385+P09386). The experiment in a line: E. coli 0.157:H7 Shiga Toxin SOP - stx2 screening assay. The arrangement: scale not given: direction of the effect not stated beside the values. Conditions: 30 µM. The format is functional.

Structures are written as SMILES.

Take `Cc1ccc(NC(=O)C(C)N2CCCN(c3nccs3)CC2)c(C)c1` (configuration not stated): the Percent Effect is -4.7% in assay [1] and -49.5% in assay [2].
With `CN(C)[C@@H]1CCN(c2ncccn2)[C@H]1Cc1ccccc1`, the Percent Effect is -0.0594% in assay [1] and -1.36% in assay [2].
For the compound `CNC(=O)c1cccc(NC(=O)Cn2nc(-c3cccs3)oc2=O)c1`, the figures for the Percent Effect in assay [1] and in assay [2] were -8.92% and -55.6%, respectively.
As for `Cc1ccc(CC2CCCN2CC(=O)NCc2ccccn2)cc1` (configuration not stated), the Percent Effect is 0.629% in assay [1] and -4.96% in assay [2].
Consider `COc1cccc(OCCNCc2c(C)nn(C)c2N(C)C)c1`, for which the Percent Effect in assay [1] is -1.97%; in assay [2], 19.6%.
Take `COc1c(C)cnc(CN2CCOC(Cn3nc(C)nc3C)C2)c1C` (configuration not stated): the Percent Effect stood at 1.63% in assay [1] and 8.19% in assay [2].
The corresponding values for `Cc1cnn(CCNCC(=O)NCC2(c3ccccc3)CCC2)c1` are 4.12% and 22.9%.
On to `CC(O)CN1CCN(C(=O)c2ccc3c(c2)COC3)CC1` (configuration not stated), for which the results for the Percent Effect in assay [1] and in assay [2] were -4.85% and -19.4%, respectively.
As to `Cc1ccc(NC(=O)C2=CN=S=N2)cc1`, the Percent Effect was -2.07% in assay [1] and -19.2% in assay [2].
For the compound `COc1ccccc1N1CCC(CNCc2cccc(C#N)c2)C1` (configuration not stated), the figures for the Percent Effect in assay [1] and in assay [2] were 13.3% and 2%, respectively.
The corresponding values for `O=C(c1cc[nH]n1)N1CCCC1C1CCN(Cc2ccccc2)CC1` (configuration not stated) are 6.59% and -28.1%.
Taken in the same sequence, the figures for `Cc1nc(C)n(CC2CN(CC(=O)Nc3cccnc3)CCO2)n1` (configuration not stated) were -1.48% and 2.66%.
For the compound `O=C(c1cnccn1)N1CCOC2(CCN(Cc3ccsc3)CC2)C1`, the Percent Effect in assay [1] is -1.8%; in assay [2] it was -12.9%.
Taken in the same sequence, the figures for `O=C(COC(=O)Cc1cccs1)NCc1cccc(NC(=O)C2CC2)c1` were -1.66% and 28%.
Taken in the same sequence, the figures for `Cc1noc2ncc(C(=O)N3CCCC3c3cnn(C)c3)cc12` (configuration not stated) were 3.4% and -3.42%.
Regarding `Cn1cc(CN2CC3(CCN(C(=O)c4cscn4)C3)C2)cn1`, the Percent Effect is -5.56% in assay [1] and -18.3% in assay [2].
As to `CC(C)Oc1ccc(CNC(=O)CC(F)(F)F)cc1F`, the Percent Effect in assay [1] is -4.64%; in assay [2], 33.4%.
For `Cn1cnc2c1C(COCC1CC1)CN(C(=O)Cc1ccsc1)C2` (configuration not stated), the Percent Effect was 0.364% in assay [1] and -17.9% in assay [2].
As to `CCOc1cccc(NS(=O)(=O)c2cc(C)c(C(=O)O)s2)c1`, the Percent Effect in assay [1] was 1.62%; in assay [2], -10.3%.
The corresponding values for `CC(=O)Nc1nc(C(=O)N2CCCC2c2noc(C)n2)cs1` (configuration not stated) are 0.425% and -22.5%.
Taken in the same sequence, the figures for `Cc1cc(C)n(CC2CN(Cc3cccc(C(N)=O)c3)CCO2)n1` (configuration not stated) were -8.8% and -5.62%.
The corresponding values for `CCN(CC)C(=O)CCn1ncc2c(Cl)cccc21` are -1.07% and -23.7%.
Take `CCOc1ccccc1OC1CCN(C(=O)c2nc(=O)[nH][nH]2)CC1`: the Percent Effect in assay [1] was -1.63%; in assay [2] it was -11.2%.
For `CC(NC(=O)NCCCc1n[nH]c(N)c1C#N)c1cccs1` (configuration not stated), the Percent Effect in assay [1] is -7.85%; in assay [2], -34.7%.
Taken in the same sequence, the figures for `CCCOc1cccc(CNC(=O)CN2CCN(C)CC2C)c1` (configuration not stated) were 2.62% and -7.72%.
Taken in the same sequence, the figures for `Cn1cnc2c1CCN(CCS(=O)(=O)c1ccccc1)C2` were -1.69% and 0.397%.
For `Fc1ccc(CNCC2OCCc3cn(CC4CC4)nc32)cc1` (configuration not stated), the Percent Effect in assay [1] is -2.61%; in assay [2], -6.8%.
Taken in the same sequence, the figures for `O=C(Cn1cc(C(=O)O)ccc1=O)Nc1ccc(F)cc1Cl` were -8.57% and -28.6%.
The corresponding values for `O=C1[C@H]2CN(c3ncccn3)C[C@H]2CN1Cc1ccncc1` are 0.211% and -21.9%.
The corresponding values for `Cc1cccnc1NCCNC(=O)[C@H]1CNC[C@@H](C(=O)N2CCCC2)C1` are -0.342% and -7.88%.
In the case of `N#Cc1ccccc1CN1C[C@@H]2CC[C@H](C1)N(Cc1cscn1)C2=O`, the figures for the Percent Effect in assay [1] and in assay [2] were -3.02% and 3.66%, respectively.
As for `COC(=O)c1ccc(N2CCN(C(=O)c3cc(C)on3)C(C)C2)cc1` (configuration not stated), the Percent Effect was found to be 5.2% in assay [1] and 23.5% in assay [2].
Taken in the same sequence, the figures for `Cc1nc(CO[C@@H]2CN(Cc3cnn(C)c3)[C@@H]3COC[C@@H]32)cs1` were -6.31% and -3.46%.
Taken in the same sequence, the figures for `Cc1cccc(C(=O)N2C[C@@H]3OCCN(c4ncccn4)[C@@H]3C2)n1` were 2.48% and 2.47%.
`Cc1cc(C)n(C2CN(Cc3noc(-c4ccccc4)n3)C2)n1`: the values for the Percent Effect in assay [1] and in assay [2] were 4.04% and -51.5%, respectively.
Consider `Cc1cccc(OCCC(=O)N(C)CCNS(C)(=O)=O)c1C`, for which the values for the Percent Effect in assay [1] and in assay [2] were 0.299% and 6.1%, respectively.

For the origin of these results see ChEMBL document CHEMBL3988442, “University of Dundee, Small-Polar-MMV Screening Library” (2021).
